KKLEB tox: CF airway cell cytotoxicity counter-screen | KKLEB CF airway cells viability, ATPlite luminescence, overnight; hits give low values; cells stimulated with P. aeruginosa culture filtrate | activity change (cytotoxicity), % at 5 µM | 360,000 tested, 0.36% active | AID 602141;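 active = corrected activity change at or below -50% at 5 µM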
HIF-2a block: HIF-2a inhibition; 786-0 RCC cells HIF-2a reporter, luciferase luminescence, overnight; inhibition, % at 18.8 µM; 360,000 tested, 0.72% active; AID 624352;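 active = inhibition of the luminescence signal of 40% or more relative to plate controls, in a single-dose primary screen at 18.75 µM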
EWS-Fli inh: EWS/Fli transcriptional activity inhibition. A673 NR0B1-luciferase reporter, viability-normalised. inhibition, % at 12.6 µM. 350,000 tested, 0.67% active;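 active = mean inhibition of at least 50% after viability correction, with every replicate also passing that limit; inconclusive = mean reaches 50% but only one of two replicates passes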;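 note: firefly luciferase signal divided by Alamar Blue viability fluorescence both relative to DMSO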
PAX8 inh HTS: PAX8 transcriptional activity inhibition; inhibition, % at 12.6 µM; RMG-I TPO-luciferase reporter, SteadyGlo, 24 h; AID 652154; 360,000 tested, 1.2% active;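 active = mean replicate inhibition at least 60% with every replicate also reaching 60%; inconclusive = only one of the two criteria is met; inactive = mean below 60% and not all replicates reaching 60%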;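 note: luciferase light reporting Pax8 driven TPO promoter activity; plate controls were median of neutral control wells for no effect and mitoxantrone controls for full effect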
CF NFkB block: inhibitors of cystic fibrosis induced NF-kB; inhibition, % at 5 µM; KKLEB NF-kB-GFP reporter, PAF-induced, GFP fluorescence overnight; 360,000 tested, 0.86% active;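 active = at least 50% inhibition at 5 µM, scaled per plate between neutral and stimulator controls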;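 note: PAF is a Pseudomonas aeruginosa culture filtrate used as stimulus; plate controls were PAF-stimulated DMSO wells for no effect and unstimulated DMSO wells for full effect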
* hit, by the source's call; ? = inconclusive; / = not tested or not shown. Compounds with a hit are over-represented: about 2.1% of the library has one in this group of screens.

SMILES	KKLEB tox	HIF-2a block	EWS-Fli inh	PAX8 inh HTS	CF NFkB block
C[C@H]1CCCCO[C@H](CN(C)C(=O)Nc2cccc3ccccc23)[C@@H](C)CN([C@@H](C)CO)C(=O)c2cc(NC(=O)CCC(F)(F)F)ccc2O1	/	/	15.4	70.6*	/
CC(=O)/C=C/n1c(=S)oc2ccccc21	/	/	/	113.5*	/
O=c1[nH]cnc2ncc(-c3ccc(O)cc3)nc12	-10.0	19.7	4.9	68.9*	5.7
CCCc1sc(N/N=C/c2ccccn2)nc1-c1ccc(F)cc1	-50.7*	-95.4	/	/	35.6
CCN(CC)c1ccc(/C=N/NC(=O)c2cccc(S(=O)(=O)Nc3ccccc3OC)c2)c(O)c1	-19.0	19.9	1.0	74.2*	27.6
COc1ccc(C2C(C(=O)Nc3cc(OC)c(OC)c(OC)c3)c3ccccc3C(=O)N2C)cc1 (stereo unspecified)	-18.9	20.2	60.3*	25.2	33.6
COc1ccc([Si](C)(C)[C@@H]2[C@@H](CCn3cc([C@H](O)c4ccccc4)nn3)O[C@]3(C(=O)N(c4ccccc4)c4ccccc43)[C@H]2C)cc1	/	/	-3.2	21.1	/
CN(C)CC(=O)N[C@@H]1CC[C@@H](CCNC(=O)C2CC2)O[C@@H]1CO	/	/	-2.4	/	/
Cc1ccc(S(=O)(=O)Nc2ccc3c(c2)CC(=O)N([C@H](C)CO)C[C@H](C)[C@H](CN(C)Cc2ccc(Oc4ccccc4)cc2)O3)cc1	/	/	-6.6	-11.1	/
CCCCC(=O)NC(c1ccc(C(C)C)cc1)c1ccc2cccnc2c1O (stereo unspecified)	-15.3	12.6	43.1	84.8*	-7.7
COc1ccc(/C=C2\Sc3ccc(C(=O)N4CCN(Cc5ccccc5)CC4)cc3N(C)C2=O)cc1OC	-17.3	29.4	34.0	77.2*	14.7
COc1cc(-c2cnc3c(NC=O)cc(-c4ccccc4Cl)cn23)cc(OC)c1OC	-20.3	2.3	45.4	75.9*	30.7
COc1ccc(NC(=O)N2CCCCN3[C@H](CO)[C@H](c4ccc(C#Cc5ccccc5)cc4)[C@H]3C2)cc1	/	/	2.7	82.0*	/
O=S(=O)(Nc1ccc(F)cc1Cl)c1ccc(-c2cnc(C3CC3)o2)cc1	-13.6	20.1	57.3*	28.0	39.8
CCCCCCc1cc2cc(-c3nnc(-c4ccccc4O)o3)c(=O)oc2cc1O	-66.4*	-3.6	/	/	-34.4
C[C@H](CO)N1C[C@H](C)[C@@H](CN(C)C(=O)Nc2ccc(-c3cccs3)cc2)OCc2cnnn2CCCC1=O	/	/	-7.6	58.1	/
CCc1ccc(/C=C2/SC(N3CCOCC3)=NC2=O)cc1	-0.9	-53.5	-33.3	-6.7	-10.6
O=C(C[C@@H]1C=C[C@@H](NC(=O)C2CCOCC2)[C@@H](CO)O1)Nc1ccccc1	/	/	-7.8	/	/
CCOc1ccc(C(=O)Nc2ccccc2-c2ccccc2)cc1Cl	14.1	-22.6	/	/	-7.2
CNC[C@@H]1Oc2c(NC(=O)c3cnccn3)cccc2C(=O)N([C@H](C)CO)C[C@H]1C	/	/	5.6	-20.7	/
CN1C(=O)c2cc(NC(=O)Nc3ccc(Cl)cc3)ccc2OC[C@@H]2O[C@@H](CC(=O)O)CC[C@H]21	/	/	-1.9	-7.1	/
CNc1ncnc(Sc2nc(N)nc3nc[nH]c23)c1[N+](=O)[O-]	5.1	9.1	64.3*	95.0*	3.8
CCCCOc1ccc(C(=O)Nc2ccc(OCC(=O)N3CCOCC3)cc2)cc1	-22.3	-163.0	-14.7	/	-9.5
COc1ccc(NC(=O)N(C)C[C@@H]2OCCCC[C@H](C)Oc3ccc(NS(=O)(=O)c4ccc(F)cc4)cc3C(=O)N([C@@H](C)CO)C[C@@H]2C)cc1	/	/	-9.1	-15.0	/
OC[C@@H]1CC[C@@H]2O[C@H](CCc3ccc(C#Cc4ccccc4)cc3)[C@H](n3cc(-c4ccccc4)nn3)C[C@@H]2O1	/	/	3.1	21.7	/
SMILES	KKLEB tox	HIF-2a block	EWS-Fli inh	PAX8 inh HTS	CF NFkB block
COc1ccc(N2C(=O)CC(Sc3nnc(-c4ccccc4)o3)C2=O)cc1 (stereo unspecified)	4.9	4.2	/	107.0*	26.1
COc1cccc(C2C(C#N)=C(N)Oc3cc(N)ccc32)c1OC (stereo unspecified)	-12.2	12.9	/	-0.6	1.3
O=C(c1ccc(F)cc1)N1CC(=O)N2[C@H](CO)[C@H](c3ccc(/C=C/c4ccccc4)cc3)[C@@H]2C1	/	/	14.5	20.6	/
Cc1cc(C(=O)CN2C(=O)c3ccccc3S2(=O)=O)c(C)n1-c1ccccc1	-9.1	86.5*	/	/	7.6
COc1ccc2c3c([nH]c2c1)[C@H](CO)N(C(=O)Nc1ccc(F)cc1)CC31CCN(S(=O)(=O)c2cccs2)CC1	/	/	4.1	/	/
CCOc1ccc(NC(=O)c2ccccc2OCC(=O)c2ccc(C)cc2)cc1	-53.0*	3.6	/	-6.0	42.8
C[C@H](CO)N1C[C@H](C)[C@@H](CN(C)C(=O)Nc2ccc3c(c2)OCO3)OCCCC[C@H](C)Oc2ccc(NS(=O)(=O)c3ccc(Cl)cc3)cc2C1=O	/	/	-7.2	-5.1	/
NS(=O)(=O)c1cc(C(=O)OCC(=O)Nc2ccccc2[N+](=O)[O-])ccc1Cl	-2.2	2.7	5.0	16.1	-0.3
O=C(Nc1cccc([N+](=O)[O-])c1)c1cc2ccccc2cc1O	-51.6*	-270.7	-11.8	77.6*	59.7*
O=C(CN1C(=O)c2ccccc2S1(=O)=O)c1ccccc1	0.6	46.5*	/	/	0.5
Cc1ccc(S(=O)(=O)Nc2ccc3c(c2)C(=O)N([C@@H](C)CO)C[C@H](C)[C@@H](CN(C)S(=O)(=O)c2ccc(F)cc2)O3)cc1	/	/	-8.2	/	/
CCOc1ccc(C(=O)C(CCC(CN(C)C)C(=O)c2ccc(OCC)cc2)CN(C)C)cc1 (stereo unspecified)	-99.9*	93.0*	/	112.0*	95.5*
COc1cc(/C=C2/C(=O)c3cccc([N+](=O)[O-])c3C2=O)c(Br)cc1O	-25.8	95.8*	-14.0	-6.7	40.7
CCCNC(=O)Nc1ccc2c(c1)C(=O)N(C)C[C@@H](OC)[C@@H](C)CN(CC1CCCC1)[C@H](C)CO2	/	/	0.8	/	/
C[C@H](NC(=O)[C@H]1[C@H](CO)[C@H]2Cn3c(cccc3=O)[C@@H]1N2Cc1cccnc1)c1ccccc1	/	/	-3.1	4.6	/
O=C(NCCC1CCCCN1S(=O)(=O)c1ccc(Cl)cc1)C(=O)NCc1ccncc1 (stereo unspecified)	9.4	35.2	11.0	96.6*	-2.4
COCc1cn(CC[C@@H]2CC[C@H](NC(=O)Nc3ccc(OC)cc3)[C@@H](CO)O2)nn1	/	/	1.6	-21.7	/
Oc1ccc(N=Nc2ccc3c(c2)OCCO3)c2ncccc12	-3.2	3.6	21.3	76.3*	-22.4
CCCNC(=O)N1CC2(CCN(C(=O)CC)CC2)c2c(n(C)c3cc(OC)ccc23)[C@H]1CO	/	/	-1.0	/	/
CC1=CC2=NC(=O)/C(=C/c3cccn3Cc3ccccc3)C(=N)N2O1	-2.2	12.8	5.1	5.0	-1.0
C=CCSc1nnc(NC(=O)c2nc(SCC)ncc2Cl)s1	22.2	17.8	16.1	/	-14.7
Cc1ccccc1OCc1nnc(SCc2cc(=O)[nH]c3ccccc23)n1-c1ccccc1	-2.4	25.2	12.0	70.7*	14.7
O=C(CCCOc1ccc(Cl)cc1Cl)NCc1ccncc1	-6.3	8.1	-8.6	-55.4	-7.2
COc1ccc(Cl)cc1NC(=O)CN(C)CC(=O)Nc1cc(OC)c(OC)c(OC)c1	-7.4	11.1	61.8*	20.2	6.5
